Measurements as given in the antibiotic and cytotoxicity screens of Wong et al. (2023).
About 1,500 (3.8%) of roughly 39,000 compounds were called active. The entries come from a sample that favours actives as a whole.

Tested on: HSkMC (human skeletal muscle cells)
Test: cytotoxicity call (relative viability < 0.9)
Settings: 10 µM

Structure (SMILES) | cytotoxicity call
COc1ccc(S(=O)(=O)Nc2ccc3c(c2)C(=O)N([C@H](C)CO)C[C@H](C)[C@H](CN(C)S(C)(=O)=O)OCCCC[C@H](C)O3)cc1 | inactive
C[C@H]1CN([C@@H](C)CO)C(=O)Cc2cc(NS(=O)(=O)c3ccc(Cl)cc3)ccc2O[C@H]1CN(C)Cc1ccc(-c2ccccc2)cc1 | active
COC1=C(OC)C(=O)C(CC=C(C)CCC=C(C)CCC=C(C)CCC=C(C)CCC=C(C)CCC=C(C)CCC=C(C)CCC=C(C)CCC=C(C)CCC=C(C)C)=C(C)C1=O | inactive
OC[C@H]1CC[C@@H]2O[C@H](CCc3ccc(C#CCc4ccccc4)cc3)[C@@H](n3cc(-c4ccccc4)nn3)C[C@@H]2O1 | inactive
NCc1cn(Cc2ccc(Cl)c(Cl)c2)cn1 | inactive
C[C@H]1CN([C@@H](C)CO)C(=O)c2cc(NS(C)(=O)=O)ccc2O[C@H]1CN(C)Cc1ccc2c(c1)OCO2 | inactive
C[C@H](CO)N1C[C@H](C)[C@H](CN(C)C(=O)Nc2ccc(F)cc2)Oc2c(NC(=O)Nc3ccc(C(F)(F)F)cc3)cccc2C1=O | active
COc1ccc2c3c(n(c2c1)C)[C@H](CO)N(C[C@]13CCN(CC1)C(=O)c1cnccn1)C(=O)c1cnccn1 | inactive
C[C@@H]1CN([C@@H](C)CO)C(=O)c2cc(NC(=O)Nc3cccc4ccccc34)ccc2O[C@H]1CN(C)Cc1ccc(C(F)(F)F)cc1 | inactive
O=C(C[C@H]1C[C@@H]2c3cc(NC(=O)Nc4ccc(C(F)(F)F)cc4)ccc3O[C@@H]2[C@@H](CO)O1)NCc1ccc(Cl)cc1 | inactive
COc1ccc(S(=O)(=O)Nc2ccc3c(c2)C(=O)N([C@@H](C)CO)C[C@@H](C)[C@H](CN(C)C(=O)Nc2ccc(F)cc2)OCCCC[C@@H](C)O3)cc1 | inactive
C[C@@H]1CCCCO[C@H](CN(C)S(=O)(=O)c2cccs2)[C@@H](C)CN([C@@H](C)CO)C(=O)c2cc(NC(=O)Nc3cccc4ccccc34)ccc2O1 | inactive
CC(=O)Oc1ccccc1C(=O)Nc1ncc([N+](=O)[O-])s1 | active
COc1cccc(S(=O)(=O)Nc2ccc3c(c2)[C@H]2C[C@@H](CC(=O)NCCc4ccccc4)O[C@H](CO)[C@H]2O3)c1 | active
CC(C)CC#Cc1ccc2c(c1)O[C@H](CN(C)C(=O)c1ccncc1)[C@H](C)CN([C@@H](C)CO)S2(=O)=O | inactive
CO[C@H](CN(C)S(=O)(=O)c1cccc(Cl)c1)[C@@H](C)CN([C@@H](C)CO)S(=O)(=O)c1cccc(Cl)c1 | inactive
Cc1noc(C)c1NC(=O)Nc1ccc2c(c1)CC(=O)N([C@@H](C)CO)C[C@@H](C)[C@@H](CN(C)Cc1ccc(-c3ccccc3)cc1)O2 | inactive
Cc1noc(C)c1NC(=O)N(C)C[C@H]1Oc2c(NC(=O)Nc3ccc(C(F)(F)F)cc3)cccc2C(=O)N([C@H](C)CO)C[C@H]1C | inactive
C[C@@H]1CN([C@@H](C)CO)C(=O)c2cc(NC(=O)NC3CCCCC3)ccc2O[C@@H](C)CCCCO[C@H]1CN(C)CC1CCCCC1 | inactive
C[C@@H]1CN([C@@H](C)CO)C(=O)c2cc(NC(=O)CCC(F)(F)F)ccc2O[C@@H](C)CCCCO[C@@H]1CN(C)C(=O)CCC(F)(F)F | inactive

Structure (SMILES) | cytotoxicity call
CO[C@@H](CN(C)S(=O)(=O)c1cccc(Cl)c1)[C@@H](C)CN([C@H](C)CO)S(=O)(=O)c1cccc(Cl)c1 | inactive
C=C(C)CCn1cccc1C(C)=O | inactive
C[C@H](CO)N1C[C@H](C)[C@@H](CN(C)Cc2ccc(Cl)c(Cl)c2)Oc2c(NC(=O)c3ccc(-c4nccs4)cc3)cccc2C1=O | inactive
C[C@H]1CCCCO[C@@H](CN(C)C(=O)Nc2ccc3c(c2)OCO3)[C@@H](C)CN([C@@H](C)CO)C(=O)c2cc(NC(=O)c3ccccc3)ccc2O1 | inactive
C[C@@H]1CN([C@@H](C)CO)C(=O)c2cccc(NC(=O)c3ccncc3)c2O[C@H]1CN(C)Cc1ccc(C(=O)O)cc1 | inactive
COc1ccccc1-c1cccc(-c2nc(C(=O)NCc3ccncc3)cc3c2[C@@H](CCO)N([S@](=O)C(C)(C)C)C3)c1 | inactive
COc1ccc(S(=O)(=O)Nc2ccc3c(c2)CC(=O)N([C@H](C)CO)C[C@H](C)[C@@H](CN(C)Cc2ccc(Cl)c(Cl)c2)O3)cc1 | inactive
C[C@H](CO)N1C[C@H](C)[C@H](CN(C)Cc2ccc(Oc3ccccc3)cc2)Oc2ccc(NS(=O)(=O)c3ccccc3)cc2CC1=O | inactive
O=C(Nc1ccccc1)Nc1ccccc1 | inactive
C[C@@H]1CCCCO[C@@H](CN(C)Cc2ccc(Cl)c(Cl)c2)[C@@H](C)CN([C@H](C)CO)C(=O)c2cc(NC(=O)CCCN(C)C)ccc2O1 | inactive
C[C@@H]1CN([C@@H](C)CO)C(=O)Cc2cc(NC(=O)CCN3CCOCC3)ccc2O[C@H]1CN(C)C(=O)NC1CCCCC1 | inactive
CC(C)NC(=O)Nc1ccc2c(c1)CC(=O)N([C@H](C)CO)C[C@H](C)[C@H](CN(C)S(=O)(=O)c1ccc(Cl)cc1)O2 | inactive
COc1cccc(C#Cc2ccc([C@H]3[C@H]4CN(S(=O)(=O)c5ccccc5C)CC(=O)N4[C@H]3CO)cc2)c1 | inactive
CC(C)NC(=O)N(C)C[C@H]1Oc2c(NS(=O)(=O)c3ccccc3)cccc2C(=O)N([C@@H](C)CO)C[C@@H]1C | inactive
C[C@H]1CN([C@@H](C)CO)C(=O)c2cc(C#Cc3ccccc3)cnc2O[C@H]1CN(C)C(=O)CCN1CCCCC1 | inactive
COc1ccc(NC(=O)N(C)C[C@@H]2OCCCC[C@H](C)Oc3ccc(NC(=O)Nc4c(C)noc4C)cc3C(=O)N([C@@H](C)CO)C[C@H]2C)cc1 | inactive
C[C@H]1CN([C@@H](C)CO)C(=O)c2c(c3ccccc3n2C)-c2ccccc2CO[C@H]1CN(C)Cc1cccc(C(F)(F)F)c1 | inactive
C=C(C)C(=O)N1CCC=CC1=O | active
C[C@@H]1CN([C@@H](C)CO)C(=O)Cc2cc(NC(=O)Nc3ccc(C(F)(F)F)cc3)ccc2O[C@@H]1CN(C)Cc1ccc(Cl)c(Cl)c1 | active
C[C@@H]1CN([C@@H](C)CO)C(=O)c2c(c3ccccc3n2C)-c2ccccc2CO[C@H]1CN(C)S(=O)(=O)c1cn(C)cn1 | inactive

Structure (SMILES) | cytotoxicity call
NNCCc1ccccc1 | inactive
C[C@@H]1CN([C@@H](C)CO)C(=O)CCCn2cc(nn2)CO[C@@H]1CN(C)C(=O)Nc1cccc(C(F)(F)F)c1 | inactive
COc1ccc(CN(C)C[C@@H]2OCCCC[C@@H](C)Oc3ccc(NC(=O)Nc4cccc5ccccc45)cc3C(=O)N([C@@H](C)CO)C[C@@H]2C)cc1 | inactive
Cc1ccc(S(=O)(=O)Nc2ccc3c(c2)C(=O)N([C@H](C)CO)C[C@H](C)[C@@H](CN(C)Cc2ccc(C(F)(F)F)cc2)OCCCC[C@H](C)O3)cc1 | inactive
COc1ccc(NC(=O)N(C)C[C@H]2Oc3ccc(NC(=O)Nc4cccc5ccccc45)cc3C(=O)N([C@@H](C)CO)C[C@H]2C)cc1 | inactive
C[C@@H]1CN([C@@H](C)CO)C(=O)c2cccc(NC(=O)Nc3ccccc3)c2O[C@@H]1CN(C)Cc1ccc(Cl)c(Cl)c1 | inactive
CO[C@H]1CN(C)C(=O)c2cc(NC(=O)c3ccccc3)ccc2OC[C@H](C)N(C(=O)CN(C)C)C[C@@H]1C | inactive
C[C@H]1CCCCO[C@@H](CN(C)Cc2ccc(C(=O)O)cc2)[C@@H](C)CN([C@@H](C)CO)C(=O)c2cc(NC(=O)c3ccccc3)ccc2O1 | inactive
C[C@@H]1CCCCO[C@@H](CN(C)Cc2ccc(Cl)c(Cl)c2)[C@@H](C)CN([C@@H](C)CO)C(=O)c2cc(NC(=O)Cc3ccccc3)ccc2O1 | inactive
C[C@H]1CN([C@@H](C)CO)C(=O)Cc2cc(NC(=O)C3CCCCC3)ccc2O[C@H]1CN(C)Cc1ccc(Oc2ccccc2)cc1 | active
COc1ccc2c3c([nH]c2c1)[C@H](CO)N(C[C@]13CN(C1)S(=O)(=O)C)C(=O)C1CCOCC1 | inactive
COc1ccc(CN(C)C[C@H]2OCCCC[C@@H](C)Oc3ccc(NC(=O)Nc4ccc(C(F)(F)F)cc4)cc3C(=O)N([C@H](C)CO)C[C@@H]2C)cc1 | active
C[C@@H]1CN([C@@H](C)CO)C(=O)Cc2cc(NC(=O)C3CCCCC3)ccc2O[C@H]1CN(C)S(C)(=O)=O | inactive
C[C@@H]1CN([C@H](C)CO)C(=O)c2cccc(NC(=O)Nc3ccc(C(F)(F)F)cc3)c2O[C@@H]1CN(C)Cc1ccc(-c2ccccc2)cc1 | active
C[C@@H]1CN([C@H](C)CO)S(=O)(=O)c2ccc(C#CC3(O)CCCC3)cc2O[C@H]1CN(C)C(=O)c1ccncc1 | inactive
O=C(C[C@@H]1C[C@H]2c3cc(NC(=O)Nc4ccc(C(F)(F)F)cc4)ccc3O[C@H]2[C@H](CO)O1)NCCc1ccccc1 | active
C[C@H](CO)N1C[C@H](C)[C@@H](CN(C)Cc2ccc(Oc3ccccc3)cc2)Oc2c(NC(=O)Nc3ccccc3)cccc2C1=O | active
C[C@H](CO)N1C[C@H](C)[C@H](CN(C)Cc2ccc(C(F)(F)F)cc2)Oc2ccc(NC(=O)Cc3ccccc3)cc2C1=O | inactive
COc1ccc(S(=O)(=O)Nc2ccc3c(c2)CC(=O)N([C@H](C)CO)C[C@H](C)[C@H](CN(C)Cc2ccc(-c4ccccc4)cc2)O3)cc1 | inactive
C[C@@H]1CN([C@H](C)CO)C(=O)c2cccc(NC(=O)Nc3ccc(F)cc3)c2O[C@H]1CN(C)Cc1ccc(-c2ccccc2)cc1 | inactive
